Our source for the outcome and AC50 values is PubChem BioAssay (EPA / NIEHS).

Values joined by “and” are separate entries in the source; they are usually repeats but may differ in a detail not shown here. Equal entries are not always repeated. Some compounds were tested as several samples or in several runs, with calls that do not always agree. Active and inactive are the calls of the source. Rule for the calls: active = hit-call score of the fitted dose curve at least 0.9, where 1 is the maximum; inactive = score below 0.9.

Usually AC50 stands for the concentration at which the activity in the assay is half-maximal.

One experiment is described as follows: BSK_3C_uPAR: BioMAP Diversity Plus: 3C Assay for Urokinase-type plasminogen activator receptor (uPAR) Biomarker Activity (AID 2282998). Particulars: BioMAP 3C HUVEC, uPAR biomarker ELISA; actives raise or lower the signal. The essentials: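 ELISA readout of uPAR on human vascular endothelium (umbilical vein primary cells), taken 24 h after chemical dosing. Increases and decreases are both fitted relative to DMSO vehicle.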
A general note: An ELISA detects its analyte on a solid surface through an enzyme-linked reagent.
Take `Nc1ccc(N)c([N+](=O)[O-])c1`: the result was inactive.
On to `COc1ccccc1NC(=O)CC(C)=O`, for which the result was inactive.
Consider `c1ccc2c(c1)-c1ccc3ccc4cccc5cc-2c1c3c45`, for which the concentration at half-maximal activity (AC50) was 0.667 µM (active).
As to `c1ccc(OCCOc2ccccc2)cc1`, the result was inactive.
In the case of `O=C(O)C(F)(F)C(F)(F)C(F)(F)C(F)(F)C(F)(F)C(F)(F)C(F)(F)C(F)F`, the outcome was inactive.
For `OCCN1CCOCC1`, the result was inactive.
In the case of `OCC(F)(OC(F)(F)C(F)(OC(F)(F)C(F)(F)C(F)(F)F)C(F)(F)F)C(F)(F)F` (stereo not given), the outcome was inactive.
`O=C(O)C(F)(F)OC(F)(F)C(F)(F)OC(F)(F)C(F)(F)C(F)(F)C(F)(F)F`: the AC50 is 38.7 µM (active) and the outcome was inactive.
Take `C=C(C)C(=O)OCCC(F)(F)C(F)(F)C(F)(F)C(F)(F)C(F)(F)C(F)(F)C(F)(F)C(F)(F)F`: the outcome was inactive.
With `C[C@]12CC[C@@H]3c4ccc(O)cc4CC[C@H]3[C@@H]1CC[C@@H]2O`, the half-maximal activity concentration (AC50) was 11.9 µM (active).
Consider `O=S(=O)(O)C(F)(F)C(F)(F)OC(F)(F)C(F)(F)F`, for which the result was inactive.
As for `CC(=O)OC(C)(C)C1CC=C(C)CC1` (stereo not given), the AC50 was 32.3 µM (active).
Turning to `CC/C(=C(\c1ccccc1)c1ccc(OCCN(C)C)cc1)c1ccccc1`, the concentration at half-maximal activity (AC50) is 5.43 µM (active) and 5.65 µM (active).
With `C=C(F)C(=O)OC(C(F)(F)F)C(F)(F)F`, the outcome was inactive.

Another experiment in a line: BSK_3C_VCAM1: BioMAP Diversity Plus: 3C Assay for Vascular cell adhesion molecule 1 (VCAM1) Biomarker Activity (AID 2282999). Particulars: BioMAP 3C HUVEC, VCAM1 ELISA, cytokine-stimulated; actives raise or lower the signal. Put shortly: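 HUVEC primary cells, 24 h compound exposure; VCAM-1 by ELISA; gain/loss of signal fitted bidirectionally vs DMSO baseline.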
On to `Nc1ccc(N)c([N+](=O)[O-])c1`, for which the outcome was inactive.
As to `COc1ccccc1NC(=O)CC(C)=O`, the outcome was inactive.
As for `c1ccc2c(c1)-c1ccc3ccc4cccc5cc-2c1c3c45`, the outcome was inactive.
Regarding `c1ccc(OCCOc2ccccc2)cc1`, the outcome was inactive.
The same measure, in the same setting: the entry for `O=C(O)C(F)(F)C(F)(F)C(F)(F)C(F)(F)C(F)(F)C(F)(F)C(F)(F)C(F)F` is “inactive”; for `OCCN1CCOCC1` it is “inactive”.
With `OCC(F)(OC(F)(F)C(F)(OC(F)(F)C(F)(F)C(F)(F)F)C(F)(F)F)C(F)(F)F` (stereo not given), the AC50 is 3.72 µM (active) and the outcome was inactive.
On to `O=C(O)C(F)(F)OC(F)(F)C(F)(F)OC(F)(F)C(F)(F)C(F)(F)C(F)(F)F`, for which the result was inactive.
Regarding `C=C(C)C(=O)OCCC(F)(F)C(F)(F)C(F)(F)C(F)(F)C(F)(F)C(F)(F)C(F)(F)C(F)(F)F`, the result was inactive.
In the case of `C[C@]12CC[C@@H]3c4ccc(O)cc4CC[C@H]3[C@@H]1CC[C@@H]2O`, the outcome was inactive.
On to `O=S(=O)(O)C(F)(F)C(F)(F)OC(F)(F)C(F)(F)F`, for which the result was inactive.
On the same count and under the same terms, as for `CC(=O)OC(C)(C)C1CC=C(C)CC1` (stereo not given), the entry is “inactive”.
As to `CC/C(=C(\c1ccccc1)c1ccc(OCCN(C)C)cc1)c1ccccc1`, the AC50 was 9.97 µM (active) and 9.7 µM (active).
In the case of `C=C(F)C(=O)OC(C(F)(F)F)C(F)(F)F`, the result was inactive.
